Results on ten molecules are retold here after PubChem BioAssay (EPA / NIEHS).

Molecules are shown by their SMILES. Results filed as inconclusive are left out. Calls of active or inactive are those of the source. The calls were made as follows: active = hit-call score of the fitted dose curve at least 0.9, where 1 is the maximum; inconclusive = response in the unintended direction; inactive = score below 0.9.

human Serotonin, 5-Hydroxytryptamine Receptor 5A (5HT5A), HTR5A (gene 3361), sequence (P47898 whole entry, looked up): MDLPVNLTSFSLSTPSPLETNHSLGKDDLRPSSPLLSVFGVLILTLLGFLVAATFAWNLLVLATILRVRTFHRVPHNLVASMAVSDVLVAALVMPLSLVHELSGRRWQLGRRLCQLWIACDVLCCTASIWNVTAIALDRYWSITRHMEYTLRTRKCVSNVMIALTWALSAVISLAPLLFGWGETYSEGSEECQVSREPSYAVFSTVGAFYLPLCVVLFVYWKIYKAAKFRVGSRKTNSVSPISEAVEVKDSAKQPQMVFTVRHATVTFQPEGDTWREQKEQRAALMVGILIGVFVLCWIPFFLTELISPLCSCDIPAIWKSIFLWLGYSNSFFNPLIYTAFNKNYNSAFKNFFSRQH

The assay has as its target human Serotonin, 5-Hydroxytryptamine Receptor 5A (5HT5A), HTR5A (gene 3361) (UniProt P47898). Description: NVS_GPCR_h5HT5A: NovaScreen (NVS) G Protein-Coupled Receptor Assay for human Serotonin, 5-Hydroxytryptamine Receptor 5A (5HT5A) (AID 2283251). Here is the method:
NVS_GPCR_h5HT5A is a biochemical, single-readout assay that uses extracted gene-proteins from HEK293 in a cell-free assay. Measurements were taken 1 hour after chemical dosing in a 96-well plate.NVS_GPCR_h5HT5A is one of one assay component(s) measured or calculated from the NVS_GPCR_h5HT5A assay. It is designed to make measurements of radioligand binding, a form of binding reporter, as detected with scintillation counting signals by Filter-based radiodetection technology.Data from the assay component NVS_GPCR_h5HT5A was analyzed into 1 assay endpoint. This assay endpoint, NVS_GPCR_h5HT5A, was analyzed in the positive analysis fitting direction relative to DMSO as the negative control and baseline of activity. Using a type of binding reporter, loss-of-signal activity can be used to understand changes in the binding as they relate to the gene HTR5A. Furthermore, this assay endpoint can be referred to as a primary readout, because the performed assay has only produced 1 assay endpoint. To generalize the intended target to other relatable targets, this assay endpoint is annotated to the gpcr intended target family, where the subfamily is rhodopsin-like receptor.
Binding assays used specific radioligands (tritiated, iodinated) with non-radioactive competitive displacement ligands in agonist or antagonist protocols (as indicated) and various reference compounds and inhibitors to titrate specific binding to receptors and transporters. Most enzyme assays (CYPs, kinases, phosphatases, proteases, HDACs) used recombinant protein and specific substrates (fluorescence mostly, some colorimetric and radioactive) and inhibitors, followed by a biochemical separation of substrate and product. All assays for the biochemical HTS were initially run in duplicate at a single concentration (10 uM for CYP450 assays and 25 uM for all others). […] Each assay was run with positive and negative controls, and concurrent controls on every plate. The follow-up (secondary) screen tested active chemical-pairs in concentration series, as well as a few additional assays not tested in the primary screen, some selected negative inactives, and several cases re-run in the concentration series for confirmatory purposes.
What is called AC50 is the concentration giving half of the maximal activity seen. As to `CC1(C)C(C(=O)OC(C#N)c2cccc(Oc3ccccc3)c2)C1(C)C` (stereo not given), the AC50 was 25 µM (active).

Take `CC(C)N1C(=O)N(c2ccccc2)CSC1=NC(C)(C)C`: the call was inactive.

Regarding `CCOC(=O)C(C)OC(=O)c1cc(Oc2ccc(C(F)(F)F)cc2Cl)ccc1[N+](=O)[O-]` (stereo not given), the AC50 is 6.67 µM (active).

As for `CC(C)=CC1C(C(=O)OCc2coc(Cc3ccccc3)c2)C1(C)C` (stereo not given), the AC50 was 25 µM (active).

Turning to `CCCCC(O)(Cn1cncn1)c1ccc(Cl)cc1Cl` (stereo not given), the outcome was inactive.

Regarding `CO/N=C(/C1=NOCCO1)c1ccccc1Oc1ncnc(Oc2ccccc2Cl)c1F`, the call was inactive.

Regarding `OC(c1ccc(Cl)cc1)(c1ccc(Cl)cc1)C(Cl)(Cl)Cl`, the molecule was classed as inactive.

`O=C1C2CC=CCC2C(=O)N1SC(Cl)(Cl)Cl` (stereo not given): the molecule was called inactive.

`CN/C(=N\[N+](=O)[O-])NCc1cnc(Cl)s1`: the molecule was classed as inactive.

As for `CC1(C)C(C=C(Cl)Cl)C1C(=O)OC(C#N)c1cccc(Oc2ccccc2)c1` (stereo not given), the molecule was called inactive.
